Measured values from PubChem BioAssay AID623957 (NMMLSC, 2012).
Activity calls are given as the source filed them.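 The calls were made as follows: active = compounds whose fitted half-maximal concentration for lowering the signal is under 100 µM; inactive = the rest.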

Assay: compound effect on K562 vector-control line – cell-based, flow cytometry, cherry pick set 1, counter-screen for ABCB6 inhibitor project, dose response (AID 623957)
Details: K562 vector-only cells, flow cytometry fluorescence, 1 h; series mostly up to 100 µM

SMILES: C[N+](C)(C)CC1CCCC(C[N+](C)(C)C)C1=O (stereo unspecified)
- outcome: inactive
